Assay results: PubChem BioAssay AID686979 (National Center for Advancing Translational Sciences (NCATS), 2013)
In all, about 420,000 compounds went through this assay and about 50,000 (12%) were called active. Entries that show only a call come without a potency. Not shown: some 26% with an inconclusive outcome. Calls follow the shape of the dose curve; as a rule, active = well fitted inhibition curve with a large enough effect; inconclusive = small, poorly fitted or top-dose-only effect; inactive = flat fitted curve, though single readings scatter. The full list was thinned out, with actives kept by preference.

assay: qHTS for Inhibitors of human tyrosyl-DNA phosphodiesterase 1 (TDP1): qHTS in cells in presence of CPT; settings: chicken DT40 Tdp1-/-;hTDP1 cells + 20 nM CPT, ATP luminescence, 48 h; series mostly up to 46.2 µM; also: nearly all actives have a fitted effect of over 55% in size
Summary of the method: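 Cell growth measured by CellTiter-Glo luminescence after a minimum 48 h, 37 C compound exposure with 20 nM CPT in Tdp1-knockout DT40 cells stably expressing hTDP1, seeded 400/well; qHTS titration format.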
Potency is read from the fitted curve at half-maximal effect.

Compound | Potency
Cc1cccc(C(=O)Nc2ccccc2-c2nnn(CC(=O)Nc3ccc4c(c3)OCCO4)n2)c1 | inactive
O=C(CSc1nnc(Cn2cnc3ccccc32)o1)c1ccccc1 | 11.6 µM (active)
CC(=O)C1=C(C)NC(=O)NC1c1ccc2c(c1)OCO2 (stereo unspecified) | inactive
Cc1ccc2c(c1)nnc1nnc(SCC(=O)O)n12 | inactive
CN(Cc1c(F)cccc1Cl)S(=O)(=O)c1cccs1 | inactive
Cc1ccc(S(=O)(=O)c2cn(Cc3ccccc3)c3cc(N4CCCC4)c(F)cc3c2=O)c(C)c1 | 20.6 µM (active)
CC(C)(C)NC(=O)COC(=O)c1cc(Cl)ccc1[N+](=O)[O-] | inactive
O=C(CN1CCN(S(=O)(=O)c2ccc(Cl)s2)CC1)NCc1ccc(Cl)cc1 | inactive
Cc1cc(C)cc(NC(=O)NCc2ccccn2)c1 | inactive
CC(C)CCNC(=O)Cn1c(=O)oc2cc(S(=O)(=O)N3CC(C)CC(C)C3)ccc21 (stereo unspecified) | 23.1 µM (active)
Cc1cc(N/N=C\c2ccc(Br)cc2)nc(-n2nc(C)cc2C)n1 | 1.64 µM (active)
CN(CCC#N)c1ccc(C=O)cc1 | inactive
CC1=NOC(=O)/C1=C\c1ccccc1 | inactive
COC(=O)Cc1c(O)ccn(Cc2cccc(C(F)(F)F)c2)c1=O | inactive
COC(=O)c1cc(NC(=O)CCc2c(C)nc3c4c(C)cc(C)nc4nn3c2C)cc(C(=O)OC)c1 | inactive
Cc1ccc(S(=O)(=O)Nc2ccc3ncccc3c2)cc1 | 10.3 µM (active)
CCOc1ccc(NC(=O)CCC(=O)N/N=C/c2ccc([N+](=O)[O-])s2)cc1 | 10.3 µM (active)
COc1ccc(N2CC(C(=O)NCCN3C(=O)S/C(=C\c4cccnc4)C3=O)CC2=O)c(OC)c1 (stereo unspecified) | inactive
O=C(Nc1ccc(F)cc1)C1CCCN(S(=O)(=O)c2ccc(-n3cnnn3)cc2)C1 (stereo unspecified) | inactive
CCOc1ccc(C(=O)NCC(=O)N2CCCCCCC2)cc1OCC | inactive
O=C(NCCCN1CCCC1=O)c1cccc(S(=O)(=O)NCc2ccccc2)c1 | inactive
COc1ccc(NC(=O)CSc2nc(SC)ns2)c(OC)c1 | inactive
CN(C(=O)CN1CCN(c2cc(-c3ccc(OCc4ccccc4)cc3)ncn2)CC1)c1ccccc1 | 18.4 µM (active)
O=C(CN1CCC(O)(c2cccc(C(F)(F)F)c2)CC1)NCCc1ccccc1 | inactive
CCn1ccnc1CN1CCCC(C(=O)c2ccc3c4c(cccc24)CC3)C1 (stereo unspecified) | 7.31 µM (active)
O=C(COC(=O)c1cc(S(=O)(=O)N2CCOCC2)ccc1F)NC1CC1 | inactive

Compound | Potency
COc1ccc(NC(=O)Nc2cccc(-c3noc(C)n3)c2)cc1 | inactive
COc1ccc(/C=C2\CCc3ccccc3C2=O)c(OC)c1OC | 23.1 µM (active)
Nc1ncnc2c1ncn2[C@@H]1O[C@H](CNS(=O)(=O)c2ccc(-c3ccno3)s2)[C@@H](O)[C@H]1O | inactive
C[C@@H]1CN([C@@H](C)CO)C(=O)c2cc(Br)cnc2O[C@@H]1CN(C)C(=O)C1CCCCC1 | inactive
Cc1nccn1-c1ccc(NC(=O)[C@H]2O[C@@H](n3ccc(=O)[nH]c3=O)[C@H](O)[C@@H]2O)cc1 | inactive
CC(C)Cc1ccc(-c2cc3nc(NCc4cccc(Cl)c4)ccn3n2)cc1 | 20.6 µM (active)
Cc1cccc(C(=O)OCC(=O)Nc2ccc(F)cc2)c1 | inactive
CC1C(=O)Nc2ccccc2N1C(=O)c1ccc(F)cc1F (stereo unspecified) | inactive
CC(C)C[C@@H]1COc2cc(N3CCC[C@@H]3CO)ccc2S(=O)(=O)N1 | inactive
Cc1cn(C)c(CC(=O)NCc2ccc(Cl)cc2)c1C(=O)O | inactive
CCOC(=O)c1ccc(NC(=O)CCn2c(=O)oc3ccccc32)cc1 | inactive
CC1(NC(=O)CCS(=O)(=O)c2ccc(Cl)cc2)CCS(=O)(=O)C1 (stereo unspecified) | inactive
CC12CN(Cc3ccccc3)CC(C)(CN(Cc3ccccc3)C1)C2=NO | 23.1 µM (active)
O=C(CSc1nc2ccccc2c(=O)n1CCCO)N1CCc2ccccc21 | inactive
CCCS(=O)(=O)N1CCN=C1SCc1cccc(F)c1 | inactive
CC(=O)N1CCN(CC(C)(C)NS(=O)(=O)c2ccc(C)cc2)CC1 | inactive
Cc1ccc(NC2=C(c3ccc(C(F)(F)F)cc3)C(=O)c3ccccc32)cc1F | 8.2 µM (active)
c1ccc(CCn2nnnc2CN2CCN(C3CCCC3)CC2)cc1 | inactive
CC1CN(S(=O)(=O)c2cccc(C(F)(F)F)c2)CN1C(=O)N1CCOCC1 (stereo unspecified) | inactive
CC1CC(C)CN(S(=O)(=O)c2cccc(C(=O)N3C(=O)c4cccc(N)c4C3=O)c2)C1 (stereo unspecified) | inactive
Cc1ccc2cc(C)c(N3CCN(c4ccc(F)cc4)CC3)nc2c1 | inactive
COc1ccccc1NC(=O)N1CCCC1C(=O)NCc1cccs1 (stereo unspecified) | inactive
O=C(COC(=O)CSc1ccccc1)Nc1ccc(F)cc1F | inactive
Cc1cc(C(=O)NNC(=O)CCC2CCCCC2)c(C)o1 | inactive
O=C(CSc1nc2ccc(Nc3nc(N4CCOCC4)nc(N4CCOCC4)n3)cc2s1)NCc1ccco1 | 25.9 µM (active)
